These results are taken from PubChem BioAssay AID778 (Sanford-Burnham Center for Chemical Genomics, 2007).

In all, about 96,000 compounds went through this assay and about 20,000 (21%) were called active. A selection follows. Unmarked numbers belong to inactive results.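 The calls were made as follows: active = CYP2C19 inhibition above a set limit at 5 µM in the primary screen (cut at about 50% in these data); inactive = the rest.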

Usually inhibition stands for the drop in the measured response relative to a control, in per cent.

Sequence of Cytochrome P450 2C19 (Homo sapiens) (P33261 whole entry, looked up): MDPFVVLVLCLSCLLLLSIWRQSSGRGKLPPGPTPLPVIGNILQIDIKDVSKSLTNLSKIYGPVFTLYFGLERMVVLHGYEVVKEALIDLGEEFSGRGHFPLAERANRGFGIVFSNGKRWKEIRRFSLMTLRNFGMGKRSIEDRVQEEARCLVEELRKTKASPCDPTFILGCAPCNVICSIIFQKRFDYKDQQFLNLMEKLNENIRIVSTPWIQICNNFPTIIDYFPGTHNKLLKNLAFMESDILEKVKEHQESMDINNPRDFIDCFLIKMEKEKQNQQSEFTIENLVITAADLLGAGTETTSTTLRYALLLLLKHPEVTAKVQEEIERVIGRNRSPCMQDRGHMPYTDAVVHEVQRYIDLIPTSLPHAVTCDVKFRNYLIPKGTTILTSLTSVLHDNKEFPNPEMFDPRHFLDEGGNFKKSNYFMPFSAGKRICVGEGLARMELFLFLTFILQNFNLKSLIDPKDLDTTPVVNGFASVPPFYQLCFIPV

This assay concerns the target Cytochrome P450 2C19 (Homo sapiens) (UniProt P33261). Briefly: blockers of cytochrome P450 2C19 activity – biochemical, luminescence, ADME assay, primary screen (AID 778).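 Also: plate controls were negative control wells for no effect and 2.5 mM tranylcypromine positive control for full effect.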 The following applies: CYP2C19 Supersomes, luciferin-H EGE luminescence, 30 min; at 5 µM; stronger effect = higher value.
Regarding `COC(=O)c1cnn2c(C(F)(F)F)cc(-c3ccco3)nc12`, the inhibition is -9%.
As for `CC(=O)Nc1ccc(NC(=O)CSCc2cnn(-c3ccccc3)c2-n2cccc2)cc1`, the figure is 92.4% (active); as for `Cc1c(NC(=O)C(C)OC(=O)c2cc3c4ccccc4n(C)c3s2)c(=O)n(-c2ccccc2)n1C` (stereo not drawn), 3.3%.
Turning to `CCOC(=O)C(C)Oc1cccc2c(=O)n(CC(=O)N3CCc4ccccc43)ccc12` (stereo not drawn), the inhibition is 8.2%.
The value for `Cc1ccc(-c2noc(CSc3nnnn3-c3ccccc3)n2)cc1` was 73.4% (active); that for `Cc1nnc(SCC(=O)NC2CCCC2)s1` was 19.1%; that for `CC(C)NS(=O)(=O)c1ccc(CCC(=O)N2CCOCC2)cc1` was 14.2%.
As for `CCCCc1nc2c(=O)[nH]c3ccccc3c2o1`, the figure is -9.6%; as for `O=C(CN1CCN(CC(=O)Nc2ccc3c(c2)OCO3)CC1)Nc1ccc(F)cc1`, 16.8%.
The value for `O=C1CN(C(=O)COC(=O)C2CC(=O)N(Cc3ccco3)C2)c2ccccc2N1` (stereo not drawn) was -8.7%; that for `COC(=O)CCSc1cc([N+](=O)[O-])cc2c1c(C1OCCS1)nn2-c1ccccc1` (stereo not drawn) was 8.6%; that for `COc1ccc(N(C(=O)c2cccnc2)S(=O)(=O)c2ccc3c(c2)n(C)c(=O)n3C)cc1` was 57.8% (active).
Regarding `Cc1cc(C)c2c(-n3cccc3)c(C(=O)NNS(=O)(=O)c3ccc(F)cc3)sc2n1`, the inhibition is 31%.
The value for `CCC(C)(NC(=O)c1ccccn1)C(=O)NC1CCCCC1` (stereo not drawn) was 17.6%; that for `O=C(Nc1ccc2c(c1)nc1n2CCCCC1)c1cc(S(=O)(=O)N2CCOCC2)ccc1Cl` was 25.7%; that for `CCOc1ccc(OCC)c(-c2c(=O)n(OCc3ccc(Cl)cc3)c3ccccc3[n+]2[O-])c1` was 76.2% (active).
Consider `CCCn1c(SCC(=O)N2CCc3ccccc32)nnc1-c1ccncc1`, for which the inhibition was 83.8% (active).
`Fc1ccc2nc(N3CCCCC3)sc2c1`: the inhibition is 39.9%.
As for `O=C(NCc1ccco1)c1ccc(CS(=O)(=O)Cc2ccc(F)cc2)o1`, the figure is 42.4%; as for `COCC(C)n1c(SCc2ccc(C(=O)OC)o2)nc2ccccc2c1=O` (stereo not drawn), 96.7% (active).
The value for `COc1cccc(N(CC(=O)NCCSc2ccccn2)S(C)(=O)=O)c1` was 53.8% (active).
In the case of `CCOC(=O)N1CCN(C(=O)CSc2nnc(-c3c[nH]c4ccccc34)n2CCOC)CC1`, the inhibition is 4.5%.
For `Nc1nc(SCc2ccccc2Cl)n[nH]1`, the inhibition was 0.1%.
The value for `COCCNC(=O)C(c1ccc(C)o1)N(Cc1ccccc1)C(=O)Cn1nnc2ccccc21` (stereo not drawn) was 29.3%.
With `COc1ccc(N2C(=O)C3CCCN3C2c2cccs2)cc1` (stereo not drawn), the inhibition is 29.5%.
As for `CCc1cccc2c(C=C(C#N)C#N)cn(CC(=O)N3CCCCC3)c12`, the figure is -0.7%; as for `Cc1ccc(-n2nc3ccc(NC(=O)/C=C/c4ccco4)cc3n2)cc1C`, -6.9%; as for `CC(C)(C)c1cc(=O)n2c(nc3ccccc32)[nH]1`, 12.3%.
Consider `Cc1cccn2c(=O)c3cc(C#N)c(=O)n(CCCN4CCOCC4)c3nc12`, for which the inhibition was 61.4% (active).
As for `CC(C)c1cc(C(N)=O)c(NC(=O)c2cccc(COc3ccc(Br)cc3)c2)s1`, the figure is 5.8%; as for `c1cncc(-c2nnc3n2C2(CCCCC2)Cc2ccccc2-3)c1`, 3%.
The value for `CCC(Sc1nncn1C)C(=O)Nc1nnc(-c2ccc(Cl)cc2)s1` (stereo not drawn) was 17.4%; that for `O=C(c1ccccc1)N1CCN(C(=O)N2CCCCC2)CC1` was 39.7%; that for `CCC(=O)N1CCc2cc(S(=O)(=O)NC(C(=O)N3CCc4ccccc4C3)C(C)C)ccc21` (stereo not drawn) was 4.8%.
As to `Cc1nc2ccc(NC(=O)C(F)(F)F)cc2o1`, the inhibition is 19.3%.
As for `Cc1cccn2c(=O)c(/C=C(\C#N)S(=O)(=O)c3ccc(Cl)cc3)c(N3CCC(C(N)=O)CC3)nc12`, the figure is 86.2% (active).
The value for `CCOC(=O)c1ccc(-c2ccc(C(=O)Nc3cccnc3)o2)cc1` was 14.1%; that for `CCOc1ccccc1C1NC(=O)NC(C)=C1C(=O)OCc1ccco1` (stereo not drawn) was 16.1%; that for `CC12CN(Cc3ccccc3)CC(C)(CN(Cc3ccccc3)C1)C2=NO` was 15.1%.
Consider `O=C(CN1C(=O)NC2(CCCC2)C1=O)Nc1ccc(F)c(F)c1F`, for which the inhibition is 0.4%.
As for `Cc1ccc(C(=O)CSc2nc3ccccc3c(=O)n2N)o1`, the figure is 33.5%.
As for `COc1ccccc1N1CCN(Cc2nnnn2CCc2ccccc2)CC1`, the figure is 75.4% (active).
As to `O=c1[nH]nc(Cc2ccccn2)c2ccccc12`, the inhibition was -0.8%.
The value for `Cc1cc(=O)cc(C)[nH]1` was 4.5%; that for `CC1=C(C(=O)Nc2ccccc2)C(c2cccs2)C(C#N)=C(SCC#N)N1` (stereo not drawn) was 88.8% (active); that for `Cc1c(C#N)c2ncn(CC#N)c(=O)c2n1-c1ccccc1` was -12.1%.
As for `C=CCn1c(=S)[nH]c2nc3c(cc2c1=O)COC(C)(C)C3`, the figure is 41.9%; as for `COC(=O)c1ccccc1NC(=O)c1cncc(Br)c1`, 30.8%; as for `O=C(CN1C(=O)c2ccccc2S1(=O)=O)N1CCc2ccccc21`, -7.4%.
The value for `CCOc1cc2[nH]c(=S)n(CCCN3CCCC3=O)c(=O)c2cc1OCC` was 6.7%; that for `Cc1noc(NS(=O)(=O)c2ccc(N/C=C/C(=O)c3ccccc3)cc2)c1C` was -5.7%.
Consider `CN(NC(=O)c1ccccc1)c1nc2ccccc2nc1C(F)(F)F`, for which the inhibition was 35.4%.
`CCOC(=O)c1[nH]c(C)c(C(=O)OCC(=O)N2c3ccccc3CC2C)c1C` (stereo not drawn): the inhibition was 0.9%.
As for `CCOC(=O)N1CCC(NC(=O)Cn2cc3c(n2)CCCCC3)CC1`, the inhibition was 1.5%.
Consider `CC(C)(C)c1cc2cccnc2n1Cc1ccccc1`, for which the inhibition was 13.8%.
The value for `Cc1ccc(S(=O)(=O)N2CCC(C(=O)N[C@@H](C)C(=O)NCCc3ccccc3)CC2)cc1` was 10.5%.
As for `O=C(CCC(=O)OCC(F)(F)C(F)F)NCc1ccccc1`, the figure is 71.6% (active).
As for `Cc1ccc(NC(=O)C2CCCN(S(=O)(=O)c3c(C)noc3C)C2)c(C)c1` (stereo not drawn), the figure is 11.2%; as for `O=C1CC(Sc2ncn[nH]2)C(=O)N1c1ccccc1` (stereo not drawn), 14.1%; as for `COc1ccc(-n2ncc3c(N4CCCc5ccccc54)ncnc32)cc1`, 12.3%.
As for `CCn1c(COc2ccc(OC)cc2)nnc1SCC(=O)Nc1cc(OC)ccc1OC`, the inhibition was 65.9% (active).
The value for `CCOC(=O)c1cnn(Cc2ccccc2Cl)c1N` was 30.5%; that for `Cc1cccc(N2CCN(Cc3c(C)n(C)n(-c4ccccc4)c3=O)CC2)c1C` was 15.2%; that for `Cc1ccc(S(=O)(=O)c2ccc(Oc3ccccc3)cc2)cc1` was -11.2%.
As to `CCOC(=O)c1cnc(SCC(=O)Nc2cccc(OC)c2)nc1N`, the inhibition was -12.1%.
The value for `CCN1CCN(Cc2c(O)ccc3c(=O)c(-c4ccc(OC)c(OC)c4)c(C(F)(F)F)oc23)CC1` was 12%.
`O=C(Cn1nc(C(F)(F)F)c2c1CCC2)NCc1ccc(F)cc1`: the inhibition was 45.9%.
As for `CCn1cc(C(=O)NCc2ccc(OC)cc2OC)c(=O)c2ccc(C)nc21`, the figure is 66.3% (active).
The value for `Cn1c(SCC(=O)N2CCOCC2)nnc1-c1ccc(NC(=O)c2ccccc2F)cc1` was 2.8%; that for `COCCn1nnnc1C(c1ccccc1Cl)N1CCN(c2ccccc2OC)CC1` (stereo not drawn) was 54% (active).
As for `O=C(NCCCN1CCCCC1)c1ccc2c(c1)NC(=O)C(N1CCOCC1)S2` (stereo not drawn), the figure is -20.4%; as for `CC(C)c1ccc(NS(=O)(=O)c2cn(C)c(=O)n(C)c2=O)cc1`, 34%.
As for `O=C(Nc1cccc(-c2nnc(-c3ccccc3)o2)c1)C1CCCO1` (stereo not drawn), the inhibition was 71.9% (active).
With `CCOC(=O)CNC(=O)CSc1nnnn1-c1cc(C)ccc1C`, the inhibition was 13.5%.
As for `COc1ccc(C)c(Cn2c(-c3nonc3N)nc3ccccc32)c1`, the figure is 18.5%; as for `COc1ccc(-c2n[nH]c(C)c2-c2ccc(OC)c(OC)c2)c(O)c1`, 98.5% (active).
As for `COc1ccc(-c2noc(-c3cccc(OC)c3OC)n2)cc1OC`, the figure is 22.7%.
With `Cc1cccc(N=C2NC(=O)CS2)c1C`, the inhibition was 7.4%.
The value for `COc1cc(/C=N/NC(=O)Nc2ccccc2)ccc1OCCOc1ccccc1C` was 4.8%; that for `COc1ccccc1N(C)S(=O)(=O)c1ccc(C(=O)N2CCC(C(N)=O)CC2)cc1` was 8.7%; that for `O=C(Nc1cccnc1)c1noc2c1CCCCC2` was 64.2% (active).
For `c1ccc(-c2cn3c(n2)CCc2ccc4cccnc4c2-3)cc1`, the inhibition is 15.9%.
As for `Cc1ccc(C(=O)Nc2nnc(-c3cccs3)s2)cc1C`, the figure is -8.8%; as for `O=c1ccn(Cc2ccccc2Cl)cc1`, -3%; as for `Cc1ccc(-c2nc(C)sc2CC(=O)O)cc1`, 29.8%.
The value for `C/C(=N\NS(=O)(=O)c1ccc(Br)cc1)c1cccs1` was 69.6% (active); that for `CC(=O)Nc1cccc2c1[n+]([O-])c(C)c(C)[n+]2[O-]` was 5%.
As for `Cn1nnnc1SCc1cc(=O)[nH]c2ccccc12`, the figure is 2.9%; as for `CC(C)(C)NS(=O)(=O)c1ccc(NC(=O)NC2CCCCC2)cc1`, 8%; as for `CCCc1[nH]nc2c1C(c1c(C)nn(-c3ccccc3)c1Cl)C(C#N)=C(N)O2` (stereo not drawn), 49.2%.
For `O=C(NC1=NCCS1)[C@H](Cc1ccccc1)N1C(=O)c2ccccc2C1=O`, the inhibition was 57.5% (active).
The value for `OCCNc1nc2ccccc2n1-c1ncnc2sc3c(c12)CCC3` was -6%.
The value for `COc1ccc2nc(NC3=NCN(CC4CCCO4)CN3)nc(C)c2c1` (stereo not drawn) was 2%; that for `Cn1c(=O)n(CCc2ccccc2)c(=O)c2c1nc1n2CCCN1c1ccccc1` was 14.9%.
Regarding `O=c1c2ccccc2nc2n1C(CSc1ccc(F)cc1)CN2` (stereo not drawn), the inhibition was -3.9%.
The value for `Cc1cc(C(=O)OCC(=O)c2c(N)n(C)c(=O)n(C)c2=O)c(C)o1` was 7.9%; that for `CCOc1ccc(Nc2oc(Cc3ccccc3)nc2C#N)cc1` was 30.6%.
The value for `CC(C)CNC(=O)c1cc(-c2ccc(Br)cc2)on1` was -6.3%.
